High-throughput results from PubChem.
A selection: hits, their analogues and other compounds. The true share with any hit is near 2.6%.
STAT3 binder: binders of human STAT3; P40763; Small molecule microarray, His-STAT3 binding, anti-His fluorescence; calls only; 17,000 compounds, 0.2% hits;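 active = compounds whose four printed spots each show fluorescence over background unusually high for their array block, chance value under 7%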
NFkB binder: binds human NF-kappa-B p105 on microarray; AID 624139; Small molecule microarray, anti-His fluorescence binding; 17,000 compounds, 1.3% hits; P19838; calls only;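 active = spot fluorescence over background significantly raised, with a chance value under 7% in all four replicate spots of the compound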;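 also: probe protein is his-tagged human p50 processed subunit at 1 µg/ml; raw spot fluorescence signals with no normalization applied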
p53 mut binder: mutant p53 (human) binding | small molecule microarray binding, anti-GST fluorescence | 17,000 compounds, 0.4% hits | AID 624136 | calls only;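 active = compounds whose four printed spots each glow above background more than chance allows, each with a p-value under 7%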
mut p53 react: re-activators of the mutant p53 pathway. SW480 PUMA-promoter luciferase, p53 mutant reactivation. activation, % at 9.98 µM. 28,000 compounds, 1.5% hits. AID 624151; in the data active = activation above about 52%
c-Myc SMM: c-Myc (human) binding; P01106; small molecule microarray, His-c-Myc binding, anti-His fluorescence; calls only; 17,000 compounds, 1.5% hits;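 active = spot fluorescence over background with P-value below 7% in all four replicate spots, showing protein binding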;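 also: score is binary with 100 for all four spots passing and 0 otherwise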
Active calls of the source: *; i = inactive; . = no result given; + = active, no number.

SMILES | STAT3 binder | NFkB binder | p53 mut binder | mut p53 react | c-Myc SMM
CC(=O)CC(c1ccc(Br)cc1)c1c(O)c2ccccc2oc1=O (centres undefined) | i | i | i | 1.9 | i
Clc1cncc(N2CCNCC2)n1 | i | i | i | -2.7 | i
CCc1ccc(NC2=NCCS2)cc1 | . | . | . | 61.2* | .
CCn1cnc2c(Nc3cccc(Cl)c3)nc(N[C@@H]3CCCC[C@@H]3N)nc21 | i | i | i | -62.7 | +
CN1CC(C(=O)N[C@]2(C)O[C@@]3(O)[C@@H]4CCCN4C(=O)[C@H](Cc4ccccc4)N3C2=O)C=C2c3cccc4[nH]cc(c34)C[C@H]21 (some centres undefined) | i | + | i | 0.5 | +
NCC(=O)Nc1ccc(Br)cc1C(=O)c1ccccc1 | i | i | i | 112.6* | i
COC1=CC(=O)O[C@@H](CCc2ccccc2)C1 | i | i | i | 13.8 | i
CC(C)[C@H]1C(=O)N2CCC[C@H]2[C@]2(O)O[C@](NC(=O)[C@@H]3C=C4c5cccc6[nH]cc(c56)C[C@H]4N(C)C3)(C(C)C)C(=O)N12 | i | i | i | 6.6 | i
